Experimental data published in PubChem BioAssay AID602123 (The Scripps Research Institute Molecular Screening Center, 2011).
Among all 360,000 compounds or so, about 1,500 (0.42%) were called active. This is one part of a sample in which actives are shown more often than they occur. No stated cut-off is given here; in the data, active means inhibition above about 13% (passing the limit was not always enough); inactive means the rest.

target: Lon protease (Escherichia coli (strain K12)) (UniProt P0A9M0); test: inhibitors of E. coli Lon protease, primary screen, biochemical, fluorescence polarization (AID 602123);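 further: 0% = enzyme with probe and DMSO and 100% = no enzyme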; conditions: purified E. coli Lon protease, at 7.94 µM, active compounds read high
Sequence (P0A9M0 whole entry, looked up): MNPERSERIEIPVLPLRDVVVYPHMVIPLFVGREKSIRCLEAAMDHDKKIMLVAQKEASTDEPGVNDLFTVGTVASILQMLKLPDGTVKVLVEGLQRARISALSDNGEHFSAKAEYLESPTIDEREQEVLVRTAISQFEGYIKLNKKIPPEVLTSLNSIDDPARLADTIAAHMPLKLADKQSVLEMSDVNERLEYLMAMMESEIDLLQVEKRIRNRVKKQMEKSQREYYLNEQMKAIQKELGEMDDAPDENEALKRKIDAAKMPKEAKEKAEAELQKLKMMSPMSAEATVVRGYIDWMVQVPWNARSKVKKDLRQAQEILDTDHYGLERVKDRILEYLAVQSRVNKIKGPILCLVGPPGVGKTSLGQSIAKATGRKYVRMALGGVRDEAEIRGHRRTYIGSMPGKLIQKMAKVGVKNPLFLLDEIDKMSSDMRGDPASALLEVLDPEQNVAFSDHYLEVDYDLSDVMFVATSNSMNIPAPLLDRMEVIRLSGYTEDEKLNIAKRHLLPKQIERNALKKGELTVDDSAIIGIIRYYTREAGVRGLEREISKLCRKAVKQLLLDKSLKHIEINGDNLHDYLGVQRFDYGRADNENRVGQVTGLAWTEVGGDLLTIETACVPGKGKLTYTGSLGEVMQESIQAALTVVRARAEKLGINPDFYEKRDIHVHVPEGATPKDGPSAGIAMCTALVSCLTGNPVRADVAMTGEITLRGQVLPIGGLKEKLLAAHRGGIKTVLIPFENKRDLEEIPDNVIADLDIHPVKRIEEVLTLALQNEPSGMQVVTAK

inhibition, inactive:
CC(C)Cc1ccc(-c2cc3nc(NCc4cccc(Cl)c4)ccn3n2)cc1 -0.63%
O=C(N/N=C1\CCSC1)c1cc(Cl)ccc1O -2.2%
COC(=O)c1cccc(C(=O)N2CCC(CCC(=O)NCc3ccc(F)cc3)CC2)c1 -6.42%
c1cc(-n2cnnn2)ccc1NC1=NCCC1 -0.06%
CC(C)Oc1ccccc1C(=O)NC(CO)C(=O)O (stereo not given) -0.19%
CCCCOP(=O)(c1ccc(N(C)C)cc1)C(O)c1cc(OC)ccc1OC (stereo not given) 9.34%
O=C(CNCCO)NC12CC3CC(CC(C3)C1)C2 1.03%
COc1ccc(C)cc1NC(=O)CCS(=O)(=O)c1cccc2nonc12 -0.09%
COc1ccc(NC(=O)CSc2nnc(Cc3ccccc3)c(=O)n2N)cc1 1.33%
Cc1cccn2c(=O)c3cc(C#N)c(=O)n(CCCN4CCOCC4)c3nc12 -13.8%
N#Cc1c(N)nc2c3c(sc(=N)c2c1N)NC(=O)CC3c1ccccc1Cl (stereo not given) -13.5%
C=CCn1c(=S)sc2c(=O)[nH]c(C)nc21 5.17%
Cn1cc(CCC(=O)NC2CC2)c2ccccc21 0.25%
CCOC(=O)c1cccc(NC(=O)C2CCCN(S(=O)(=O)c3cnc[nH]3)C2)c1 (stereo not given) -1.61%
CCS(=O)(=O)n1nc(-c2ccccc2)nc1SCc1ccccc1 0.39%
Cc1cc(Br)ccc1NC(=O)CN(C)C(=O)CN1C(=O)NC2(CCCC2)C1=O -8.08%
O=C1CCN(CCCc2ccccc2)CCN1CCO 1.45%
O=C(CNC(=O)c1ccccc1F)OCC(=O)c1c[nH]c2ccccc12 -11.7%
CCc1cc(=O)oc2cc(C)cc(OCC(=O)N3CCC[C@@H]3C(=O)O)c12 3.5%
Cc1ccccc1Nc1nc(N)nc(CSc2nnc3ccccn23)n1 7.49%
C=CCN1CCN(C(=O)CCCc2ccccc2)CC1 -7.13%
C[C@H](CO)N1C[C@H](C)[C@@H](CN(C)C(=O)c2cccc(F)c2)Oc2cc(-c3cncnc3)ccc2S1(=O)=O -3.93%
CCOC(=O)Cn1c(SC)nc2sc3c(c2c1=O)CC(C)(C)OC3 -4.5%
CC(C)NC(=O)Nc1cccc2c1O[C@@H](CN(C)S(=O)(=O)c1ccc(F)cc1)[C@@H](C)CN([C@H](C)CO)C2=O -17.1%
Cc1sc(NC(=S)NC(=O)c2cccs2)nc1-c1ccc(CC(C)C)cc1 -2.21%
O=C(COC(=O)c1c2c(nc3ccccc13)CCCC2)c1ccc(Br)s1 -4.86%
CS(=O)(=O)N(C(=O)NC(=O)NC1CCS(=O)(=O)C1)C1CCCCC1 (stereo not given) -6.98%
O=C(CSc1n[nH]c(-c2cccnc2)n1)Nc1ccnc2ccccc12 -1.63%
COCCn1c(N)c(N(Cc2ccccc2)C(=O)C2CCCCC2)c(=O)[nH]c1=O -5.01%
O=C(COC(=O)CNC(=O)C1CCCCC1)Nc1cccc(F)c1 -17.9%
CCCOn1c(-n2nc(C)cc2C)nc2ccccc2c1=O -4.29%
CCN(CC)C(=O)CN(c1cccc(OC)c1)S(=O)(=O)c1ccc(C)cc1 -0.24%
O=C(C1CC1)N1N=C(c2ccc(Br)cc2)CC1(O)C(F)(F)F (stereo not given) -8.02%
CCOC(=O)C1CCN(Cc2c(C(=O)N3CCOCC3)nc3c(C)cccn23)CC1 -0.49%
CSc1nc(C)nc(C2CC2)c1C#N 5.92%
COc1cc(NC(=O)COC(=O)c2cnc(C)cn2)c(C)cc1[N+](=O)[O-] -4.63%
O=C(/C=C/c1cccc(C(F)(F)F)c1)N1CCN(c2ccccn2)CC1 8.73%
CC(C)(C)OC(=O)N1CCC(C(=O)NNC(=O)c2ccc(Cl)cc2Cl)CC1 -1.59%
Cc1nn(C)c(C)c1CN(C(=O)CCc1nnc(Cc2c[nH]c3ccccc23)o1)C(C)C 12.7%
CCc1cc2c(=O)c(-c3ccon3)c(N)oc2cc1OC -12.2%
O=C(CN1CCN(S(=O)(=O)c2cccc(Cl)c2)CC1)N1CCCCC1 -0.39%
CCn1c(CC(=O)Nc2ccc(C)cc2)nnc1SCC(=O)Nc1nc(C)cs1 0.33%
Cc1ccc(S(=O)(=O)N2CCC(C(=O)NCCC3=CCCCC3)CC2)cc1C 2.33%
COc1ccccc1C(=O)NCCC(=O)NC(C)CCc1ccccc1 (stereo not given) 2.26%
CCNC(=S)N1CCN(S(=O)(=O)c2ccc(Cl)s2)CC1 3.82%

inhibition, active:
COc1ccc(-c2nc(CS(=O)CC(=O)NCc3ccccn3)c(C)o2)cc1 (stereo not given) 21.2%
COc1ccc(C(=O)NCc2nnc(SCCOc3ccccc3)n2C)cc1 19.3%
CN(C)c1ccc(Nc2c3c4c(cccc4n(C)c2=O)C(=O)c2ccccc2-3)cc1 48.2%
COc1ccc2[nH]c(C)c(CCN(Cc3cccs3)C(=S)Nc3ccccc3OC)c2c1 18.1%
CCCC(O)(CCC)C(=O)NN(C(=O)CCl)c1cccc(C)c1 12.8%
O=S(=O)([N-]c1nc2ccccc2nc1-[n+]1ccc(Cc2ccccc2)cc1)c1ccc(Br)s1 51.7%
Cc1coc2c(O)cc3c(c12)OC1(N2CCCCC2)C(=O)NCCCC31 (stereo not given) 29.9%
Cc1cccn2c(=O)c3cc(C#N)c(=NC(=O)c4cccnc4)n(CC4CCCO4)c3nc12 (stereo not given) 21.1%
COc1ccc(-c2onc3ccc(C(C)=O)cc23)cc1 97%
Cc1ccn2cc(-c3nonc3C)cc2c1 25.1%
